Sampled rows, rich in hits. Any-hit rate of the full collection: about 1.9%.
aSyn rescue – alpha-synuclein toxicity inhibition in yeast; Yeast expressing alpha-synuclein, growth rescue, BacTiter-Glo, 24 h; Potency, µM (doses to about 46.1 µM), inactives show at the top dose growth rescue (activation), usual class: activators; 370,000 tested, 0.14% active; AID 652106; note: potency is the fitted concentration of half-maximal effect; % of control where 0% means no effect; nearly all actives have a fitted effect of over 65% in size
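Galactose-induced alpha-syn yeast (OD600=0.02, raffinose-pregrown) + pinned cpd, 24 hr, 30 deg C; growth by BacTiter-Glo luminescence. Growth restoration scores as activation.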
LDHA block – blocks human lactate dehydrogenase A; purified LDHA, NADH/diaphorase-resazurin fluorescence; stronger effect = lower value; 480,000 tested, 0.15% active; AID 1347041; activity change, % (values are at about 110 or 230 µM); in the data active = activity change below about -30%; inconclusive = mostly about -25% to -30%;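 note: plate controls were DMSO wells for no effect and wells without enzyme for full effect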
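LDH5 2 nM; NADH 0.06 mM, pyruvate 0.2 mM; 200 mM Tris pH 7.4, EDTA, Tween-20; 5 min RT. Detection: diaphorase 0.133 mg/mL + resazurin 37 µM, fluorescence ex540/em590 at 0 and 20 min; normalized to enzyme-free and DMSO wells.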
Abeta rescue – restores growth of yeast expressing A-beta42 peptide; Potency, µM (highest dose often 46.1 µM), actives largely listed as activators; 410,000 tested, 0.063% active; AID 1347071; yeast expressing A-beta42, growth rescue, OD600, 48 h; response scale: 0% DMSO, 100% iron-clioquinol control; note: potency is the fitted concentration of half-maximal effect; nearly all actives have a fitted effect of over 55% in size
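Yeast A-beta toxicity model in growth medium with pinned compounds, 48 h at 30 C; growth read as absorbance at 600 nm. Normalized to FeCl3/clioquinol equimolar mix (positive) and DMSO (negative).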
FUS yeast rescue – FUS proteinopathy suppression in yeast; S. cerevisiae FUS-expressing, growth rescue, OD600, 24 h; Potency, µM (doses to about 76.6 µM), actives largely listed as activators; 390,000 tested, 0.24% active;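 note: potency is the fitted concentration of half-maximal effect; plate controls were DMSO vehicle for no effect and reference control for full effect; nearly all actives have a fitted effect of over 55% in size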
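Yeast expressing FUS under galactose induction, OD 0.005 in 2% galactose medium; compounds in a dilution series, 24 h at 30C. Growth rescue by absorbance at 600 nm; CP55940 positive control, DMSO negative.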
TDP-43 yeast inh – TDP-43 toxicity inhibition in yeast; TDP-43 expressing yeast growth rescue, BacTiter-Glo, 24 h; Potency, µM (highest dose often 46.1 µM), for inactives: top-dose growth rescue (activation), most hits filed as activators; 410,000 tested, 1.8% active; AID 652104; note: potency is the fitted concentration of half-maximal effect; % of control where 0% means no effect; nearly all actives have a fitted effect of over 50% in size
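Galactose-induced TDP-43 yeast, OD600=0.02, compound pinned; 24 hr, 30 deg C; BacTiter-Glo luminescence for growth. Inhibitors of TDP-43 toxicity read as activators.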
PTHR1 agonist – activates the human parathyroid hormone receptor PTHR1. 410,000 tested, 0.075% active. Potency, µM (doses to about 115 µM), for inactives: at the highest dose activation, usual class: activators. HEK293 GP2 PTHR1 cells, GloSensor cAMP luminescence, 1 h; note: potency is the fitted concentration of half-maximal effect; nearly all actives have a fitted effect of over 55% in size
Target sequence (Q03431 whole entry, looked up): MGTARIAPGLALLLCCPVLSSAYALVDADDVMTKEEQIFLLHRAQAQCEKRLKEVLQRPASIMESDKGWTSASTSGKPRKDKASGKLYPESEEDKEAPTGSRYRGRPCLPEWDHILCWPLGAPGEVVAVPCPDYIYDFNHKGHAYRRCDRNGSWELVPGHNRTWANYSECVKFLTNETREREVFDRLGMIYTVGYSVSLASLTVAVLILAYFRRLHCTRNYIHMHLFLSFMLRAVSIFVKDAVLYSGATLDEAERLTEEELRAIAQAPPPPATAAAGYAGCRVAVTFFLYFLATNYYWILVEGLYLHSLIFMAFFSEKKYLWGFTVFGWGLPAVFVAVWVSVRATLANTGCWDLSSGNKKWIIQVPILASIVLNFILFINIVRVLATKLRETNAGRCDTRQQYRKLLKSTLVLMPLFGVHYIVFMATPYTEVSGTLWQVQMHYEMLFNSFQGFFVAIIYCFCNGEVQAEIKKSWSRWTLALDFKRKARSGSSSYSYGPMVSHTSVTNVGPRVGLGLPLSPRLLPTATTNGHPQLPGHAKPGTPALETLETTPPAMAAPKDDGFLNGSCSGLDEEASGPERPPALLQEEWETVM
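HEK-293-derived GP2 cells expressing PTHR1 and a GloSensor cAMP reporter, 3,000/well, plated overnight, given luciferin plus IBMX (each 0.5 mM as added) for 1 h at 37 °C, then compound for 1 h at 37 °C. Luminescence was read after 15 min at room temperature.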
The depositor's hits bear a star; i = inactive; ? = inconclusive; . = no result shown; [ ] = another dose, or the depositor's remark. Unless noted, calls come from the whole dose curve; as a rule, active = well fitted curve in the direction sought with a large enough effect; inconclusive = small, poorly fitted or top-dose-only effect, or another doubt; inactive = no such curve, though single readings can be large; an effect the other way counts as inactive or inconclusive.

SMILES | aSyn rescue | LDHA block | Abeta rescue | FUS yeast rescue | TDP-43 yeast inh | PTHR1 agonist
CCc1ccc2oc(C(=O)N3CCN(c4ccccc4OC)CC3)cc(=O)c2c1 | 14% | -4 | i | i | 20µM* | -21%
CC1(C)N=C(SCC(=O)Nc2ccc(Cl)cc2)C(c2ccccc2)=N1 | 0% | 0 | i | i | 32µM* | -9%[57.5 µM]
COc1cc(C(=O)OCc2nc(N)c3ccccc3n2)ccc1C | . | 3 | . | . | . | .
C=CCn1c(N)c(C(=O)Nc2cccc(C)c2)c2nc3ccccc3nc21 | 8% | 7 | i | i | 25µM* | -19%[57.5 µM]
COc1ccc(N2CCN(C(=O)c3cc4c(-c5cccc(OC)c5)nn(C)c4s3)CC2)cc1 | 0% | 4 | i | ? | 16µM* | i
CC(C)(C)c1ccc(C(=O)NC(=S)NNC(=O)COc2ccccc2)cc1 | ? | 0 | i | i | 13µM* | -17%
Clc1cccc(Cl)c1/C=C/c1ccn[nH]1 | -4% | -1 | i | i | 22µM* | -20%
CSc1nnc(NC(=O)c2nc(S(=O)(=O)Cc3ccccc3)ncc2Cl)s1 | 13% | -1 | i | i | ? | -21%
c1ccc(-n2ncc3c(NC4CCCC4)ncnc32)cc1 | . | 5 | i | i | ? | i
CCCC[C@@H]1CNC(=S)N1CCc1cccc2ccccc12 | 21% | -19 | ? | i | 35µM* | -25%
CC(C)c1ccc(-c2csc(NC(=O)COCc3nc4ccccc4c(=O)[nH]3)n2)cc1 | . | 2 | . | . | . | .
CCC1CCCCN1C(=S)NC(=O)c1cc(Br)ccc1Cl (stereo not given) | ? | -3 | 11µM* | i | 28µM* | -31%
CCOc1ccc(CN(C(=O)c2cc(=O)c3cc(Cl)ccc3o2)C2CCS(=O)(=O)C2)cc1 (stereo not given) | . | 6 | i | 32µM* | -4% | i
CCC(C(=O)Nc1cc(F)ccc1F)n1nc(-c2cc(C)ccc2C)ccc1=O (stereo not given) | . | 0 | i | i | 22µM* | i
O=S(=O)(Oc1ccc(C(=S)N2CCOCC2)cc1)c1ccc(Cl)cc1 | 3% | -8 | i | i | 18µM* | -18%
O=C(Nc1ccc(F)cc1)c1ccc2ncsc2c1 | -20% | -5 | i | i | 25µM* | -24%
CC(C)NC(=O)c1cc(=O)[nH]c2ccc(S(=O)(=O)Nc3ccc(F)cc3)cc12 | . | 0 | . | . | . | .
CCc1c(C)sc(NC(=O)C(c2ccccc2)c2ccccc2)c1C#N | . | -1 | . | . | . | .
COc1ccc(OC)c(CCNC(=O)C2=C(C)C(=O)OC23CCC(C)CC3)c1 (stereo not given) | . | 1 | i | i | 22% | -48%
Cc1ncc(-c2ccc(S(=O)(=O)Nc3ccc(C)c(Cl)c3)cc2)o1 | . | 6 | . | . | . | .
CSc1ccccc1C(=O)NCC(C)C | . | 0 | . | . | . | .
COCCN1C(=O)c2ccccc2NC1c1cc(OC)cc(OC)c1 (stereo not given) | . | -8 | . | . | . | .
CC(C)c1ccc(C(CNC(=O)c2cc(-c3cccs3)on2)N2CCOCC2)cc1 (stereo not given) | . | 10 | . | . | . | .
O=C(Nc1nnc(-c2ccc3c(c2)CCCC3)o1)c1ccc(Cl)cc1Cl | ? | 6 | ? | i | 4µM* | -10%
O=C1CC(c2ccc(O)c(O)c2)Oc2cc(O)cc(O)c21 (stereo not given) | 1% | 1 | i | i | 8% | -6%
SMILES | aSyn rescue | LDHA block | Abeta rescue | FUS yeast rescue | TDP-43 yeast inh | PTHR1 agonist
O=C(N/N=C/C(Br)=C/c1ccccc1)C1CC1 | 10% | 0 | i | i | 22µM* | -23%
Cn1c(COc2cccc3ccccc23)nnc1SCC(=O)OC1CCCCC1 | ? | 1 | i | ? | 25µM* | i
O=C(Cc1c(Cl)cccc1Cl)Nc1ccncc1Cl | 2% | -1 | i | i | 11µM* | -19%
CC(=O)c1ccc(NC(=O)CN(Cc2ccc3c(c2)OCO3)C2CCCC2)cc1 | . | 11 | . | . | . | .
Cc1ccc(CSc2ccc3nnc(-c4ccccn4)n3n2)cc1 | -1% | -4 | i | i | 20µM* | -4%
O=C(COC(=O)c1ccc2ncsc2c1)Nc1cccc(Cl)c1 | -9% | -4 | i | . | ? | -12%

Screening data (PubChem BioAssay)
